VLA-4 inh – inhibition in a human VLA-4 binding assay; VLA-4 expressing cells, ligand binding flow cytometry; P13612; AID 2557; inhibition, % (about 7 µM as worked out from the volumes in the protocol); 330,000 tested, 0.2% active; in the data active means inhibition above about 50%
A3A deaminase – human APOBEC3A DNA deaminase inhibition | P31941 | recombinant A3A, FAM/TAMRA ssDNA deamination fluorescence | inhibition, % at 20 µM | 330,000 tested, 0.41% active | AID 493011;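 active means at least 40% inhibition at 20 µM here, with at most 30% in a related deaminase screen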;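 further: plate controls were A3A with DMSO for no effect and wells lacking A3A enzyme for full effect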
NRP1-CendR mod – modulators of CendR peptide binding to human neuropilin-1; FAM-RPARPAR peptide binding to NRP-1, fluorescence polarization; inhibition, % at 25 µM; 360,000 tested, 0.85% active;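 active means inhibition or corrected inhibition above about 18%, plus a signal ratio from 0.5 to 1.5, limit read from the data, passing the limit was not always enough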
Target sequence (O14786 whole entry, looked up): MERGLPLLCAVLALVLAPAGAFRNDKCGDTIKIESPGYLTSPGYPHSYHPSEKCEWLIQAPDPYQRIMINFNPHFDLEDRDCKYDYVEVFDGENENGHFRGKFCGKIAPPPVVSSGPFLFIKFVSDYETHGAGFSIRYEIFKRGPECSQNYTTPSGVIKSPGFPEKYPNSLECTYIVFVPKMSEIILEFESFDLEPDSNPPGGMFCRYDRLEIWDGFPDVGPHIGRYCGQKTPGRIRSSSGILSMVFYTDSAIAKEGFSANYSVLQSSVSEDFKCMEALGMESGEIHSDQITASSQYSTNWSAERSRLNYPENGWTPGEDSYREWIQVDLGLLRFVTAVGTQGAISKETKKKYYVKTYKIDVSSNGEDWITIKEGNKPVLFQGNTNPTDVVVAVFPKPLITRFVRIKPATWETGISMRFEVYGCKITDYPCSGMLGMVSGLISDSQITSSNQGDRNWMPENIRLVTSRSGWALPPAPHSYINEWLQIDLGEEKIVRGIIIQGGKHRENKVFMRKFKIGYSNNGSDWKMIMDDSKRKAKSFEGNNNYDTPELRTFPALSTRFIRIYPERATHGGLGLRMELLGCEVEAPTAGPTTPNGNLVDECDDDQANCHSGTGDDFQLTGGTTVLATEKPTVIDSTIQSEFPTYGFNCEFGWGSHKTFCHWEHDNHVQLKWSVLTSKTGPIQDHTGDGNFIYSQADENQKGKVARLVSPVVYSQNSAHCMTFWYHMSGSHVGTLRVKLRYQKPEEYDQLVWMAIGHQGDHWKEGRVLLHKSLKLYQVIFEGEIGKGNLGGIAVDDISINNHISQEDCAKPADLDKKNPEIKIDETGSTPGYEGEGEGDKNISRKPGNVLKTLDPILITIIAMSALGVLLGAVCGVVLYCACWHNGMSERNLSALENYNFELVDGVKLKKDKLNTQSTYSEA
A3G deaminase – APOBEC3G (human) deaminase inhibition; Q9HC16; recombinant A3G, ssDNA deamination FAM/TAMRA fluorescence; inhibition, % at 20 µM; 330,000 tested, 0.28% active;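 active means inhibition of at least 40% at 20 µM, with no more than 30% in the related APOBEC3A deaminase screen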;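 further: plate controls were DMSO wells with A3G for no effect and wells lacking A3G enzyme for full effect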
MIN6 prolif-1 – MIN6 beta-cell proliferation induction; MIN6 cells proliferation, ATPlite luminescence, 48 h; cells starved in 0.2% serum; 100% = growth in 10% serum; proliferation, % at 10 µM; 330,000 tested, 0.29% active;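 active means compounds whose signal lies at least 3.5 SD above the mean of all wells on their plate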;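 further: 0% = DMSO-treated cells in low-serum medium and 100% = 10% serum control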
MIN6 prolif-2 – MIN6 beta-cell replication induction, confirmed. shares compounds with MIN6 prolif-1. MIN6 beta-cell proliferation, ATPlite luminescence, 48 h; cells kept in 0.2% serum; scaled between 0.2% and 10% serum. proliferation increase, % at 50 µM. 920 tested, under 10 active;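 active means proliferation increase above 40% at any of the four tested concentrations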
An asterisk follows results filed as active. Shown are actives, neighbours in structure and some others; about 1.8% of the full set was active somewhere.

For COCC(C)n1c(SCC(=O)N2CC(=O)Nc3ccccc32)nc2ccccc2c1=O (centres undefined) the results were VLA-4 inh -29, A3A deaminase -4, NRP1-CendR mod 2, A3G deaminase -9, MIN6 prolif-1 11* and MIN6 prolif-2 1.
N#CC1C(=N)Cc2ccccc2-c2ccccc21 (centres undefined) was read as NRP1-CendR mod 10.
CN(C(=O)c1cccc(NC(=O)Cc2ccc(NC(=O)C3CCCN(C(=O)c4ccccc4)C3)cc2)c1)C1CCCC1 (centres undefined) was read as NRP1-CendR mod 9.
`CC(C)(C)OC(=O)[C@H](NC(=O)OCc1ccccc1)c1ccccc1` gave VLA-4 inh 15, A3A deaminase -2, NRP1-CendR mod 0, A3G deaminase -9 and MIN6 prolif-1 -1.
Screening CN1C(=O)N(C)c2ccc(Br)c3cccc1c23 returned VLA-4 inh 25, A3A deaminase 0, NRP1-CendR mod 4, A3G deaminase -3, MIN6 prolif-1 8.6* and MIN6 prolif-2 1.
For CCOC(=O)CC(NS(=O)(=O)c1ccc(OC)c(OC)c1)c1cccc([N+](=O)[O-])c1 (centres undefined) the results were VLA-4 inh -5, A3A deaminase 0, NRP1-CendR mod -11, A3G deaminase 0 and MIN6 prolif-1 -1.
Screening O=C(CSCc1c(Cl)cccc1Cl)NCc1ccco1 returned VLA-4 inh -1, A3A deaminase -10, NRP1-CendR mod 19, A3G deaminase -2, MIN6 prolif-1 9.2* and MIN6 prolif-2 -3.
`O=C(NCc1cccnc1)c1ccc(N2CCOCC2)c([N+](=O)[O-])c1` gave VLA-4 inh 7, A3A deaminase -1, NRP1-CendR mod 14, A3G deaminase -3 and MIN6 prolif-1 0.
Screening O=C(c1cnsn1)N1CCC(CO)(Cc2cccc(F)c2)CC1 returned VLA-4 inh -2, A3A deaminase -4, NRP1-CendR mod -9, A3G deaminase -5, MIN6 prolif-1 8.2* and MIN6 prolif-2 -1.
Screening CCOC(=O)Cc1cc(=O)n2[nH]c(C)c(-c3ccccc3)c2n1 returned VLA-4 inh -1, A3A deaminase -1, NRP1-CendR mod -4, A3G deaminase -1, MIN6 prolif-1 6.1* and MIN6 prolif-2 -3.
Screening CCOc1ccc(NC(=O)CN(C)C(=O)c2cc(S(=O)(=O)N3CCCCC3)ccc2Cl)cc1OCC returned VLA-4 inh 3, A3A deaminase 0, NRP1-CendR mod -2, A3G deaminase -6 and MIN6 prolif-1 3.
`Cc1ccc2c(n1)sc1c(-c3ccccc3)c(C#N)c(N)nc12` gave VLA-4 inh -8, A3A deaminase -2, NRP1-CendR mod -1, A3G deaminase -1, MIN6 prolif-1 5.9* and MIN6 prolif-2 5.
COC(=O)COc1ccccc1/C=C1/NC(=O)NC1=O was read as VLA-4 inh 21, A3A deaminase -2, NRP1-CendR mod 3, A3G deaminase -4 and MIN6 prolif-1 0.
Screening COc1ccc(C(=S)N2CCN(c3cccc(Cl)c3)CC2)c(OC)c1 returned VLA-4 inh 7, A3A deaminase 2, NRP1-CendR mod 2, A3G deaminase -2 and MIN6 prolif-1 -3.
CCc1ccc(C(=O)Cc2cc3cccc(OC)c3oc2=O)cc1 was read as VLA-4 inh -12, A3A deaminase -1, NRP1-CendR mod -2, A3G deaminase -7 and MIN6 prolif-1 0.
Screening Cc1cccc(NC(=S)N(CCc2nc3cc(C)c(C)cc3[nH]2)Cc2cccnc2)c1 returned VLA-4 inh 6, A3A deaminase -2, NRP1-CendR mod -4, A3G deaminase -3, MIN6 prolif-1 4.8* and MIN6 prolif-2 -1.
Cc1cc(=O)oc2cc(OCC(=O)Nc3ccc4[nH]c(=O)[nH]c4c3)ccc12 was read as VLA-4 inh 9, A3A deaminase -1, NRP1-CendR mod 15, A3G deaminase -8 and MIN6 prolif-1 4.
CC(C)CC(=O)Nc1cc2c3c(c1)C(C)C(=O)N3CCC2 (centres undefined) was read as VLA-4 inh 14, A3A deaminase -1, NRP1-CendR mod 1, A3G deaminase -3 and MIN6 prolif-1 -2.
For CCN(CC)S(=O)(=O)c1ccc(N2CCOCC2)c(NC(=O)c2c3c(nc4ccccc24)CCC3)c1 the results were VLA-4 inh -12, A3A deaminase 28, NRP1-CendR mod 24, A3G deaminase 15, MIN6 prolif-1 7.6* and MIN6 prolif-2 -1.
Screening CC(=O)c1cccc(NC(=O)CSc2nnnn2C2CCCC2)c1 returned A3A deaminase -1, NRP1-CendR mod -2, A3G deaminase -6 and MIN6 prolif-1 2.
Clc1ccccc1N1CCN(c2ncnc3nc[nH]c23)CC1 was read as VLA-4 inh -8, A3A deaminase -1, NRP1-CendR mod -9, A3G deaminase -5, MIN6 prolif-1 13* and MIN6 prolif-2 1.
O=C(COc1ccccc1Cl)Nc1ccc(S(=O)(=O)Nc2ccccn2)cc1 was read as VLA-4 inh 1, A3A deaminase -3, NRP1-CendR mod 6, A3G deaminase -10, MIN6 prolif-1 0.0* and MIN6 prolif-2 1.
COc1cc(OC)c(-n2cc(-c3ccc(OC)c(OC)c3)[nH]c2=S)cc1Cl was read as VLA-4 inh 22, A3A deaminase 10, NRP1-CendR mod 0, A3G deaminase -13 and MIN6 prolif-1 -1.
COc1cc(NC(=O)CN(c2ccc(C)cc2)S(=O)(=O)c2c(C)nn(C)c2C)cc(OC)c1 was read as VLA-4 inh 22, A3A deaminase 5, NRP1-CendR mod 7, A3G deaminase -4, MIN6 prolif-1 10* and MIN6 prolif-2 -6.
`CCSc1nc(N)c(C#N)c(-c2ccco2)c1C#N` gave VLA-4 inh 6, A3A deaminase -2, NRP1-CendR mod 7, A3G deaminase -5, MIN6 prolif-1 14* and MIN6 prolif-2 5.
`OCC[C@@H]1C[C@@H](O)[C@H](O)[C@]2(CCCc3ccccc3O2)O1` gave VLA-4 inh 45, A3A deaminase -9, NRP1-CendR mod 6, A3G deaminase -9, MIN6 prolif-1 14* and MIN6 prolif-2 -2.
Screening COc1ccc(NC(=O)C2(C)Cc3c(-c4ccc(NC(C)=O)cc4)ccnc3O2)cc1OC (centres undefined) returned NRP1-CendR mod 0.
For COc1cc2c(cc1OC)/C(=C/c1ccc(Cl)cc1)C(=O)OC2 the results were A3A deaminase -1, NRP1-CendR mod 2, A3G deaminase -3 and MIN6 prolif-1 0.
Screening Cc1ccc(NC(=O)CN2C(=O)S/C(=C\c3cccn3-c3cccc(C(=O)O)c3)C2=O)cc1C returned VLA-4 inh 9, A3A deaminase 13, NRP1-CendR mod -50, A3G deaminase 0 and MIN6 prolif-1 -2.

Bioassay records deposited in PubChem by several laboratories.
